This is a sample that favours compounds with a hit; in the whole collection about 2.5% have one here.
697 NFkB inh: inhibitors of PMA/ionomycin-induced NF-kB reporter, 697 cells, primary screen, B-cell NF-kB inhibitor project, cell-based, luminescence, uHTS; 697 B-cell NF-kB luciferase reporter, 16 h; inhibition, % at 4 µM; hit rate 0.33% among 330,000; AID 435022, 2010; in the data active = inhibition above about 35%
KLF5 inhibitor: KLF5 expression inhibitors, primary screen, DLD-1 cells, luminescence | DLD-1 KLF5 promoter-luciferase reporter | inhibition, % at 5 µM | hit rate 0.23% among 290,000;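 active = inhibition above a per-plate limit of that plate's mean compound inhibition plus 3 SD, cut at about 60% in these data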;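 note: 0% = DMSO wells and 100% = LY294002 at 200 µM; higher means less KLF5 promoter-driven luciferase light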
Jurkat NFkB inh: inhibitors of induced NF-kB luciferase reporter, primary screen, TCR NF-kB activation inhibitor project, cell-based, luminescence, uHTS; hit rate 0.53% among 330,000; inhibition, % at 4 µM; Jurkat, PMA/ionomycin-induced NF-kB luciferase reporter; in the data active = inhibition above about 50%
aSyn UTR inh: MLPCN primary screen, SNCA 5' untranslated region; alpha-synuclein 5'UTR reporter, inhibitor activity; inhibition, % (tested at 7.5 µM); hit rate 0.82% among 300,000; AID 1813, 2009; in the data active = inhibition above about 60%; inconclusive = no clear call, values can overlap the other calls;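 note: H4 neuroglioblastoma cells stably carrying SNCA 5'UTR luciferase fusion; 0% = DMSO wells and 100% = positive control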
ANO1 activ: TMEM16A chloride channel activators or potentiators, primary screen, cell-based, HTS; Anoctamin-1 (Mus musculus), Q8BHY3; HEK293 TMEM16A/YFP-H148Q/I152L, iodide quench fluorescence; active compounds read low; B-score at 10 µM; hit rate 0.3% among 340,000;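 active = fluorescence-ratio B-score plate-corrected deviation score at least 3 library SD below zero, with starting fluorescence score within 5 deviations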;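 note: channel opened by trigger with iodide after compound preincubation; score built on the fluorescence ratio of max minus min over baseline; more negative score means more quench and so TMEM16A activation or potentiation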
Target sequence (Q8BHY3 whole entry, looked up): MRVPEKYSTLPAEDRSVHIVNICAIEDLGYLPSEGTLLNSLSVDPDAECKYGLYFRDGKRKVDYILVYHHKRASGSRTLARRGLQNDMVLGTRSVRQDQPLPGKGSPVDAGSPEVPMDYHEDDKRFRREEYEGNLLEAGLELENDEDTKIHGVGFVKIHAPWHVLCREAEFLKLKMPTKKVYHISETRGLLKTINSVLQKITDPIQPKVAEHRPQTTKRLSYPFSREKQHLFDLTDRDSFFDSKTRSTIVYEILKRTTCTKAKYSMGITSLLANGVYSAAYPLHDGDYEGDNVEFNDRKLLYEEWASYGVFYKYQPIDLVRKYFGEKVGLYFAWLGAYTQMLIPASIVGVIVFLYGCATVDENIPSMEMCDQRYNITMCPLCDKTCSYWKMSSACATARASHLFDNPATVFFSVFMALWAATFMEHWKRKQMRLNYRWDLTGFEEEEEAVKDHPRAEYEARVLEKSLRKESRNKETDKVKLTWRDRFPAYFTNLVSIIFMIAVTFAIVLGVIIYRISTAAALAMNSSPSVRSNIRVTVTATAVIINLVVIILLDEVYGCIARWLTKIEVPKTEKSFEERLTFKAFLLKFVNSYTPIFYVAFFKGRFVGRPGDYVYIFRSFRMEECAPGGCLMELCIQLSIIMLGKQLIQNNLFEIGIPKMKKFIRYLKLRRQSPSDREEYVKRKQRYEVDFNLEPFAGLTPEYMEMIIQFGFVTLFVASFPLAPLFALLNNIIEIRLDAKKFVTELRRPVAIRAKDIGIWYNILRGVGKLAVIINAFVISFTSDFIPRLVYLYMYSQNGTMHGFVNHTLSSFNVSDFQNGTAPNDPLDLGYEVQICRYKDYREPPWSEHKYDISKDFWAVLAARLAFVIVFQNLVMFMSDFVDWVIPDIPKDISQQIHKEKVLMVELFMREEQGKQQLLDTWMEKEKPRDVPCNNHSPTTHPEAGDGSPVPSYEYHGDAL
TMEM16A inh: TMEM16A chloride channel inhibitors, primary screen, cell-based, HTS; Anoctamin-1 (Mus musculus), Q8BHY3; HEK293 TMEM16A/YFP iodide influx fluorescence, ionomycin; normalized B-score (activity score, 25-100; higher = stronger inhibition) at 10 µM; hit rate 1.2% among 310,000; AID 588511, 2011;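 active = ratio plate-corrected score three or more library SD toward inhibition, starting fluorescence score within five deviations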;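 note: score derived from kinetic fluorescence span divided by baseline fluorescence per well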
Active calls of the source: *; i = inactive; ? = inconclusive; nt = not tested or not shown.

SMILES	697 NFkB inh	KLF5 inhibitor	Jurkat NFkB inh	aSyn UTR inh	ANO1 activ	TMEM16A inh
COc1ccccc1-c1cc(C(=O)N2CCN(S(=O)(=O)c3ccc(C)cc3)CC2)[nH]n1	14	-21	-10	11	i	i
Cc1ccc(-c2ccc(/C=C3\C(=O)ON=C3c3ccccc3)o2)c([N+](=O)[O-])c1	11	-30	-8	-48	-5.7*	100*
Nc1cccc2cc(S(=O)(=O)O)ccc12	nt	nt	nt	nt	i	nt
O=c1cc(CN2CCCc3ccccc32)nc2sccn12	-3	-43	-21	-9	-11*	i
N#CCN1C(=O)NC2(CCCc3sccc32)C1=O (stereo unspecified)	15	13	-13	12	i	i
N#Cc1c(N)n(C2CCCCC2)c2nc3ccccc3nc12	14	13	29	62*	i	i
O=C(CSc1ccc2ccccc2c1Br)Nc1cccc(S(=O)(=O)NC2=NCCCCC2)c1	-6	4	-22	64*	i	i
Clc1ccc2[nH]c3c(NCC4CCCO4)ncnc3c2c1 (stereo unspecified)	9	-61	-9	-51	nt	100*
COc1cccc(C(O)c2nccn2Cc2ccccc2)c1OC (stereo unspecified)	6	-28	1	16	i	i
NC(=O)c1ccc(SCC(=O)OCC(=O)NCc2cccs2)c([N+](=O)[O-])c1	11	nt	0	nt	i	nt
CC(C)(C)c1cc(C(=O)N/N=C/c2ccccc2O)n(-c2ccccc2)n1	-67	-12	4	62*	i	i
CCN(CCO)c1ccc(N=Nc2cc(C)[nH]n2)cc1	-87	41	-23	102*	i	i
CCCCc1ccc(NC(=S)Nc2ccc(Cl)c(S(=O)(=O)N(C)C)c2)cc1	nt	-11	nt	-68	i	100*
O=C(O)c1ccc(N/N=C/c2cn(Cc3ccc(F)cc3)c3ccccc23)cc1	-138	-33	3	-69	i	i
CN(Cc1cccc(Cl)c1Cl)C(=O)c1ccccc1SCC(=O)N1CCCC1	nt	nt	nt	nt	i	nt
CNC(=S)N1N=C(c2ccc(OC)cc2)CC1c1ccc(Cl)cc1Cl (stereo unspecified)	12	-4	13	-29	i	i
CCN(Cc1ccccc1)S(=O)(=O)c1ccc(C(=O)Nc2nnc(-c3ccccc3OC)o2)cc1	-59	-3	-6	67*	i	i
O=C(O)c1ccc2c(=O)n3cc(C(=O)c4ccccc4O)cc(Cl)c3nc2c1	16	-19	-1	-45	i	i
CC(C)C[C@H](NC(=O)[C@H](Cc1ccccc1)n1c(=O)[nH]c2ccccc2c1=O)C(=O)N1CCC(C(=O)O)CC1	15	-30	13	-14	-13*	i
O=C(CCNS(=O)(=O)c1ccc(OC(F)(F)F)cc1)N1CCCC1	4	nt	5	nt	i	nt
COc1cc2[nH]c(=O)n(CCC(=O)N3CCN(c4cc(Cl)ccc4C)CC3)c(=O)c2cc1OC	-15	-38	3	21	i	100*
CCc1c(C)sc2nc(C(C)C)nc(SCC(=O)N3CCc4ccccc4C3)c12	-11	4	-3	-1	nt	100*
Cc1cccc(C(=O)NNC(=S)NC(=O)c2ccccc2)c1	-7	nt	-1	21	i	100*
O=S(=O)(Cc1ccccc1)CS(=O)(=O)Cc1ccccc1	nt	nt	nt	nt	i	nt
CCOC(=O)c1ccccc1NC(=O)CSc1ccc(-c2ccccn2)nn1	0	0	-21	69*	i	i
SMILES	697 NFkB inh	KLF5 inhibitor	Jurkat NFkB inh	aSyn UTR inh	ANO1 activ	TMEM16A inh
O=C(O)c1ccc2cc(-c3ccccc3)[nH]c2c1	-208	nt	-32	66*	i	i
CC(=O)c1sc(NC(=O)CSCc2c(C)noc2C)nc1-c1ccccc1	15	nt	6	nt	i	nt
O=[N+]([O-])c1cccc(-c2nnc(-c3ccccc3)o2)c1	-66	-77	-66	68*	i	i
O=C(NNC(=O)C1CC=CCC1)c1ccccc1O (stereo unspecified)	-13	-67	11	-53	i	i
O=c1cc(C(F)(F)F)nc(SC/C=C/c2ccccc2)[nH]1	3	-6	10	20	i	100*
O=C(NNC(=O)c1nc2ccccc2[nH]1)OCc1ccccc1	-3	nt	-1	nt	i	nt
COc1ccc(C(=O)OCC(=O)NC2CCCCCCC2)cc1OC	13	nt	-5	nt	i	nt
Cc1cc(C(=O)NC2CCCc3c2cnn3-c2ccc(C(C)(C)C)cc2)nn1C (stereo unspecified)	19	6	39	8	i	25*
Fc1ccc(CN2CCN(c3ncnc4scc(-c5ccc(F)cc5)c34)CC2)cc1	-33	-23	6	28	i	i
Cc1ccc2cc(C#N)c(N3CCCN(C(=O)C4CCCO4)CC3)nc2c1 (stereo unspecified)	3	-6	-10	5	i	i
Cc1ccc(S(=O)(=O)N2CCCCC2)cc1C(=O)N1C(C)CCCC1C (stereo unspecified)	-13	nt	-16	nt	i	nt
Clc1ccc(C(c2nnnn2C2CCCC2)N2CCN(c3nc4ccccc4s3)CC2)cc1 (stereo unspecified)	-9	-31	8	12	-12*	i
C=CC[C@@H](CC(=O)N[C@H](CO)Cc1ccccc1)C(=O)N[C@H](COC(=O)[C@@H](CC=C)CC(=O)OC(C)(C)C)Cc1ccccc1	7	nt	0	nt	i	nt
c1ccc(Cc2nnc(-c3ccccc3)o2)cc1	-36	-152	-55	-120	-6.8*	i
Cc1ccc(O)c(CNc2cnc3ccccc3c2)c1	-53	-82	-24	-100	i	25*
CC(=O)Oc1ccc(-c2nc(-c3cccnc3)no2)cc1	-146	-96	-77	-93	-15*	i
N=C(N)c1ccc(OCCCCCOc2ccc(C(=N)N)cc2)cc1	-9	10	17	67*	i	i
CN(C)c1ccc(O)c2c1CC1CC3C(N(C)C)C(=O)C(C(N)=O)=C(O)[C@@]3(O)C(=O)C1=C2O (stereo partly specified)	8	nt	5	50	i	i

Screening results from PubChem.
